# Assay results from PubChem BioAssay (EPA / NIEHS).
# Records with an inconclusive call do not appear. The source holds several records for some structures; these can differ, active in one and inactive in another. The source made the active and inactive calls. Rule for the calls, unless noted: active = hit-call score of the fitted dose curve at least 0.9, where 1 is the maximum; inconclusive = response in the unintended direction; inactive = score below 0.9.
# Tests used:
# [1] = Tanguay_ZF_120hpf_CFIN_legacy: (Legacy) Oregon State University Tanguay Lab 120 Hour Post-fertilization zebrafish Assay for Caudal Fin Malformation (AID 2283649)
# Summary of the method: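 Binary brightfield scoring of caudal fin defects at 120 hpf after static, light-shielded exposure at 28C from 6 hpf. Tropical 5D embryos, chorion removed with pronase at 4 hpf, final DMSO 0.64%.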
# [2] = Tanguay_ZF_120hpf_CIRC_legacy: (Legacy) Oregon State University Tanguay Lab 120 Hour Post-fertilization zebrafish Assay for Circulatory Malformation (AID 2283651)
# Summary of the method: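 Binary circulatory malformation call at 120 hpf by brightfield imaging of zebrafish larvae; chorion removed at 4 hpf, static exposure from 6 hpf in sealed dark plates at 28C, final DMSO 0.64%; non-mortality endpoints skipped if embryo died.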
# [3] = Tanguay_ZF_120hpf_TRUN_legacy: (Legacy) Oregon State University Tanguay Lab 120 Hour Post-fertilization zebrafish Assay for Truncated Body (AID 2283655)
# Summary of the method: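 Binary presence/absence of truncated body is recorded at 120 hpf by brightfield, with non-mortality endpoints skipped after death. Exposure is static from 6 hpf in sealed dark plates at 28C, using dechorionated wild-type zebrafish, 0.64% DMSO.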
# [4] = Tanguay_ZF_120hpf_PFIN_legacy: (Legacy) Oregon State University Tanguay Lab 120 Hour Post-fertilization zebrafish Assay for Pectoral Fin Malformation (AID 2283648);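 note: each larva judged yes or no for fin defect by brightfield with dead larvae skipped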
# Summary of the method: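 Scoring of pectoral fin malformation was binary, made at 120 hpf on larvae exposed statically from 6 hpf after enzymatic chorion removal. Activity was fitted upward relative to DMSO controls at 0.64% (vol/vol).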
# [5] = Tanguay_ZF_120hpf_PIG_legacy: (Legacy) Oregon State University Tanguay Lab 120 Hour Post-fertilization zebrafish Assay for Pigmentation Malformation (AID 2283650)
# Summary of the method: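 Endpoint is incidence of abnormal pigmentation at 120 hpf in dechorionated 5D zebrafish exposed singly from 6 hpf at 28C, DMSO vehicle at 0.64%. Embryos dying by 24 or 120 hpf are excluded from scoring.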
# [6] = Tanguay_ZF_120hpf_SWIM_legacy: (Legacy) Oregon State University Tanguay Lab 120 Hour Post-fertilization zebrafish Assay for Swim Bladder Malformation (AID 2283654);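 note: swim bladder malformation in each larva scored yes or no under brightfield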
# Summary of the method: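 Static waterborne exposure of single dechorionated Tropical 5D zebrafish embryos, 6–120 hpf, 28C, 0.64% DMSO final. Read-out: swim bladder malformation, present/absent, relative to DMSO negative control; trimethyltin chloride 5uM served as positive control.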
# [7] = read-out: kallikrein-3 (KLK3), KLK3 (gene 354); assay: LTEA_HepaRG_KLK3: Life Technologies and Expression Analysis (LTEA) Assay for kallikrein-3 (KLK3) using HepaRG (AID 2283652; active = hit-call score of the fitted dose curve at least 0.9, where 1 is the maximum; inactive = score below 0.9); conditions: mRNA level, 48 h; actives raise or lower the signal
# Summary of the method: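 KLK3 transcript levels were measured by TaqMan qRT-PCR with normalisation to three housekeeping genes. HepaRG cultures received chemicals for 48 h at up to 100 uM (half-log, 8 points, 0.5% DMSO vehicle), fitted in both directions against DMSO.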
# [8] = read-out: solute carrier (SLC22A6), SLC22A6 (gene 9356); assay: LTEA_HepaRG_SLC22A6: Life Technologies and Expression Analysis (LTEA) Assay for solute carrier (SLC22A6) using HepaRG (AID 2283653; active = hit-call score of the fitted dose curve at least 0.9, where 1 is the maximum; inactive = score below 0.9); conditions: mRNA level, 48 h; actives raise or lower the signal
# Summary of the method: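 SLC22A6 transcript was measured by TaqMan qRT-PCR, normalized to three housekeeping genes, after 48 h duplicate exposure of HepaRG cells (100 uM top, half-log steps, 0.5% DMSO); bidirectional fit against vehicle.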
# [9] = read-out: solute carrier (SLC10A1), SLC10A1 (gene 6554); assay: LTEA_HepaRG_SLC10A1: Life Technologies and Expression Analysis (LTEA) Assay for solute carrier (SLC10A1) using HepaRG (AID 2283657; active = hit-call score of the fitted dose curve at least 0.9, where 1 is the maximum; inactive = score below 0.9); conditions: mRNA level, 48 h; actives raise or lower the signal
# Summary of the method: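 Cryopreserved HepaRG cells are thawed, plated and cultured 48 h; medium is then switched to serum-free induction medium and chemicals added (8 points, max 100 uM, 0.5% DMSO). After 48 h, RNA is isolated and SLC10A1 quantified by qRT-PCR.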
# [10] = read-out: matrix metalloproteinase-1 (MMP1), MMP1 (gene 4312); assay: LTEA_HepaRG_MMP1: Life Technologies and Expression Analysis (LTEA) Assay for matrix metalloproteinase-1 (MMP1) using HepaRG (AID 2283658; active = hit-call score of the fitted dose curve at least 0.9, where 1 is the maximum; inactive = score below 0.9); conditions: mRNA level, 48 h; actives raise or lower the signal
# Protocol: LTEA_HepaRG is a cell based, multiplexed-readout assay that uses HepaRG, a human liver cell line, with measurements taken at 48 hours after chemical dosing on a 96-well plate.LTEA_HepaRG_MMP1 is one of 102 assay component(s) measured in the LTEA HepaRG cell culture assay. It is a marker of Fibrosis.Data from the assay component LTEA_HepaRG_MMP1 was analyzed into 1 endpoint. This assay endpoint, LTEA_HepaRG_MMP1, was analyzed with bidirectional fitting relative to DMSO as the negative control and baseline of activity. Using a type of inducible reporter, measures of mRNA induction for gain or loss-of-signal activity can be used to understand regulation of transcription factor activity. To generalize the intended target to other relatable targets, this assay endpoint is annotated to the protease intended target family, where the subfamily is matrix metalloproteinase.
# A total of 1060 chemcials from the ToxCast library were tested in eight-point concentration-response experiments. Cell culture and cytotoxicity assays were conducted at Thermo Fisher Scientific's Custom Services facility (Madison, WI). A single lot of human HepaRG cells (Thermo Fisher Scientific, Frederick, MD) was used for the cell culture experiments. 96-well format collagen type I coated plates of human HepaRG cells were prepared using established methods. Briefly, cryopreserved HepaRG cells were thawed, plated at a density of approximately 100,000 cells/well in HepaRG Thaw, Plate, and General Purpose media (HPRG770, Thermo Fisher Scientific), and incubated for 48 hours. 0.5% DMSO was selected as vehicle control to balance the requisite need of DMSO in HepaRG cultures to maintain differentiation (for example, baseline metabolism, proportions of hepatocytes vs. cholangiocytes), while enabling further hepatic receptor pathway activation (for example, PXR and CAR) in response to chemical exposure. 48 hours after plating, the culture medium was replaced with HepaRG Serum-Free Incudtion Media. Cells were exposed to each test chemical in duplicate and maintained in CO2 incubators for another 48 hours. Chemical plates were thawed to room temperature and 200x concentrations of treatment groups were prepared. 8-point conentration-reponse curves were made with the highest exposure at 100 uM, followed by half-log dilutions, all in 0.5% DMSO. Each test plate contained variouse controls, induction positive controls (1mM phenobarbital), cytotoxicity positive controls ([…] aflatoxin B1), vehicle controls (0.5% DMSO), and total lysis controls (0.5% DMSO). […] Fluidigm's 96.96 Dynamic ArrayTM (Fluidigm, Amsterdam, the Netherlands) technology was used for gene expression analyses by quantitative reverse transcription polymerase chain reaction (qRT-PCR, performed by Quintiles/Expression Analysis, Durham, NC)89. […]
compound,measurement,setting,value
CN(C)N=O,outcome,[1],inactive
same,outcome,[2],inactive
same,outcome,[3],inactive
C[C@]12CCC(=O)C[C@@H]1CC[C@@H]1[C@@H]2CC[C@]2(C)[C@@H](O)CC[C@@H]12,outcome,[4],inactive
same,outcome,[1],inactive
same,outcome,[5],inactive
same,outcome,[2],inactive
same,outcome,[3],inactive
CCOP(=S)(OCC)Oc1nc(Cl)c(Cl)cc1Cl,outcome,[1],inactive
same,outcome,[5],inactive
same,outcome,[2],inactive
same,outcome,[3],inactive
O=C(Nc1ccc2[nH]ccc2c1)c1cc2cc(F)ccc2n1Cc1cccc(F)c1,outcome,[4],inactive
same,outcome,[1],inactive
same,outcome,[5],inactive
same,outcome,[2],inactive
same,outcome,[6],inactive
same,outcome,[3],inactive
CCC(=O)C(CC(C)N(C)C)(c1ccccc1)c1ccccc1 (stereo not drawn),outcome,[4],inactive
same,outcome,[1],inactive
same,outcome,[5],inactive
same,outcome,[2],inactive
same,outcome,[6],inactive
same,outcome,[3],inactive
CCN1CCC2(CC1)COc1cc3c(cc12)N(C(=O)c1ccc(-c2ccc(-c4nnc(C)o4)cc2C)cc1)CC3,outcome,[4],inactive
same,outcome,[5],inactive
same,outcome,[2],inactive
same,outcome,[6],inactive
same,outcome,[3],inactive
O=c1[nH]c(=O)[nH]c(=O)[nH]1,outcome,[4],inactive
same,outcome,[5],inactive
same,outcome,[2],inactive
same,outcome,[3],inactive
NC(=O)O,outcome,[1],inactive
same,outcome,[2],inactive
same,outcome,[7],inactive
same,outcome,[8],inactive
same,outcome,[6],inactive
same,outcome,[3],inactive
same,outcome,[9],inactive
same,outcome,[10],inactive
CC(C)(c1ccccc1)c1ccc(O)c(C(C)(C)c2ccccc2)c1,outcome,[4],inactive
same,outcome,[1],inactive
same,outcome,[5],inactive
same,outcome,[2],inactive
same,outcome,[6],inactive
same,outcome,[3],inactive
O=C(O)C(F)(F)C(F)(F)C(F)(F)C(F)(F)C(F)(F)C(F)(F)F,outcome,[4],inactive
same,outcome,[1],inactive
same,outcome,[5],inactive
same,outcome,[2],inactive
same,outcome,[6],inactive
CCOP(=S)(OCC)SCSP(=S)(OCC)OCC,outcome,[4],inactive
same,outcome,[1],inactive
same,outcome,[2],inactive
same,outcome,[6],inactive
same,outcome,[3],inactive
CC(C)(OO)c1ccccc1,outcome,[4],inactive
same,outcome,[1],inactive
same,outcome,[5],inactive
same,outcome,[2],inactive
same,outcome,[6],inactive
same,outcome,[3],inactive
CC(=O)[O][Hg][c]1ccccc1,outcome,[4],inactive
same,outcome,[1],inactive
same,outcome,[5],inactive
same,outcome,[2],inactive
same,outcome,[6],inactive
same,outcome,[3],inactive
O=C(O)C(Cl)(Cl)Cl,outcome,[4],inactive
same,outcome,[1],inactive
same,outcome,[5],inactive
same,outcome,[2],inactive
same,outcome,[6],inactive
same,outcome,[3],inactive
CC12CC1(C)C(=O)N(c1cc(Cl)cc(Cl)c1)C2=O (stereo not drawn),outcome,[5],inactive
same,outcome,[2],inactive
same,outcome,[6],inactive
same,outcome,[3],inactive
ClC1(Cl)C2(Cl)C3(Cl)C4(Cl)C(Cl)(Cl)C5(Cl)C3(Cl)C1(Cl)C5(Cl)C24Cl (stereo not drawn),outcome,[4],inactive
same,outcome,[1],inactive
same,outcome,[5],inactive
same,outcome,[2],inactive
same,outcome,[7],inactive
same,outcome,[8],inactive
same,outcome,[6],inactive
same,outcome,[3],inactive
same,AC50,[9],1.22 µM (active)
same,outcome,[10],inactive
CC(C)(C)CC(C)(C)c1ccc(O)cc1,outcome,[4],inactive
same,outcome,[1],inactive
same,outcome,[6],inactive
same,outcome,[3],inactive
O=C(O)C(F)(F)C(F)(F)C(F)(F)C(F)(F)C(F)(F)C(F)(F)C(F)(F)C(F)(F)C(F)(F)C(F)(F)F,outcome,[4],inactive
same,outcome,[1],inactive
same,outcome,[5],inactive
same,outcome,[2],inactive
same,outcome,[7],inactive
same,outcome,[8],inactive
same,outcome,[3],inactive
same,AC50,[9],47.8 µM (active)
same,outcome,[10],inactive
CCC(C)(C)c1ccc(O)c(C(C)(C)CC)c1,outcome,[1],inactive
same,outcome,[5],inactive
same,outcome,[2],inactive
same,outcome,[6],inactive
same,outcome,[3],inactive
ClCC(Cl)CCl,outcome,[1],inactive
same,outcome,[5],inactive
same,outcome,[2],inactive
same,outcome,[6],inactive
same,outcome,[3],inactive
Oc1cccc2cccnc12,outcome,[4],inactive
same,outcome,[1],inactive
same,outcome,[5],inactive
same,outcome,[2],inactive
same,outcome,[8],inactive
same,outcome,[9],inactive
same,outcome,[10],inactive
COc1cc(-c2ccc(N)c(OC)c2)ccc1N,AC50,[4],87.5 µM (active)
same,outcome,[4],inactive
same,outcome,[1],inactive
same,outcome,[5],inactive
same,outcome,[2],inactive
same,AC50,[6],95.5 µM (active)
same,outcome,[3],inactive
CCCCCCCCc1ccc(O)cc1,outcome,[4],inactive
same,outcome,[1],inactive
same,outcome,[6],inactive
same,outcome,[3],inactive
C=C(C)C(=O)[O][Sn]([CH2]CCC)([CH2]CCC)[CH2]CCC,outcome,[4],inactive
same,outcome,[1],inactive
same,outcome,[5],inactive
same,outcome,[2],inactive
same,outcome,[6],inactive
same,outcome,[3],inactive
CC(C)(C)c1cc(O)ccc1O,outcome,[4],inactive
same,outcome,[1],inactive
same,outcome,[2],inactive
same,outcome,[3],inactive
C[C@@H]1C[C@@H]([C@H](O)CC2CC(=O)NC(=O)C2)C(=O)[C@@H](C)C1,outcome,[1],inactive
same,outcome,[5],inactive
same,outcome,[2],inactive
same,outcome,[3],inactive
O=C1C2(Cl)C3(Cl)C4(Cl)C(Cl)(Cl)C5(Cl)C3(Cl)C1(Cl)C5(Cl)C24Cl (stereo not drawn),outcome,[4],inactive
same,outcome,[1],inactive
same,outcome,[5],inactive
same,outcome,[2],inactive
same,AC50,[3],15.2 µM (active)
O=[N+]([O-])c1ccc(O)c([N+](=O)[O-])c1,outcome,[4],inactive
same,outcome,[5],inactive
same,outcome,[2],inactive
same,outcome,[6],inactive
Cn1sc(Cl)cc1=O,outcome,[4],inactive
same,outcome,[1],inactive
same,outcome,[5],inactive
same,outcome,[6],inactive
C=CC(=O)OCCCCCC(C)C,outcome,[4],inactive
same,outcome,[1],inactive
same,outcome,[2],inactive
same,outcome,[6],inactive
same,outcome,[3],inactive
Cc1ccccc1N,outcome,[4],inactive
same,outcome,[1],inactive
same,outcome,[5],inactive
same,outcome,[2],inactive
same,outcome,[6],inactive
same,outcome,[3],inactive
